Screens: PubChem, Broad Institute
These entries were drawn from the full list.
aSyn UTR act = Activators via SNCA 5'UTR binding, MLPCN. alpha-synuclein 5'UTR reporter, activators screen. activity score, % (tested at 7.5 µM), hits read low. hit rate 7.1% among 300,000; in the data active means activity score below about -60%
Numbers stand for hits; . = inactive.

SMILES	aSyn UTR act
Cc1ccc(NC(=O)c2cccc(C(=O)OC(C)C)n2)c(Br)c1	-73
COc1ccc(C(=O)NCCC2=CCCCC2)cc1OC1CCN(C(C)C)CC1	-74
CCOC(=O)c1ccc2nc(C)c(C)nc2c1	-88
C/C(=N\Nc1nc2ccccc2[nH]1)c1ccc(N2CCOCC2)cc1	-163.1
O=C1/C(=C/c2cccs2)SC(=S)N1CCC(=O)N1CCCCC1CCO (stereo not given)	-109
O=C1CCC(=O)N1CCCCCc1nc(-c2ccccc2)no1	-104
Cc1cc(C)n(-c2nc3c(c(=O)[nH]c(=O)n3C)n2CC(O)COc2ccc(Cl)cc2Cl)n1 (stereo not given)	.
CC1(C)CC(=O)c2cnc(N3CCN(c4ccccc4)CC3)nc2C1	-62
Cc1cccc(C(=O)Nc2ccc(C(=O)N3CCCCC3C)cc2)c1 (stereo not given)	-84
S=C(NCc1ccc(Cl)c(Cl)c1)Nc1ccc2c(c1)OCO2	-110
COc1ccc(Cn2c(SCc3cc(C)ccc3C)nc3cc(OC)c(OC)cc3c2=N)cc1	.
Clc1ccc(-c2n[nH]c3c2CCCC3)cc1	-70
N#Cc1c(NC(=O)c2cccnc2)sc2c1CCC2	-150
COc1ccc(C(=O)COc2ccccc2N2C(=O)C3C4C=CC(C4)C3C2=O)cc1 (stereo not given)	-81.6
O=C(Nc1nc2ccccc2n1CCN1CCOCC1)c1cn(-c2ccccc2)nc1-c1ccccc1	.
CCOC(=O)c1c(C)[nH]c(N=Nc2cccc(C)c2)c1C	-211
CCCn1cnc2cc(NC(=O)c3cccs3)ccc21	-112.6
CCC(=O)NC(c1cccs1)c1cc(Cl)c2cccnc2c1O (stereo not given)	.
O=C(NCCc1ccccc1)C1CCN(C(=O)Nc2ccccc2)CC1	-66
Cc1[nH]c2ccccc2c1C(=O)C(=O)Nc1ccc2c(c1)OCO2	-91
COc1ccc2c(c1)[nH]c1c(=O)n(CCC3=CCCCC3)cnc12	-99
COc1c(C)cccc1C(=O)Nc1ccc(CN2CCOCC2)cc1	-109
COc1ccc(C(=O)Cc2cc3ccccc3oc2=O)cc1	-124.6
Cc1ccc(C(=O)NC2CCc3ccccc3C2=O)cc1 (stereo not given)	-168.9
O=C(Nc1ccc(N2CCN(Cc3ccccc3)CC2)cc1)c1ccco1	-86
SMILES	aSyn UTR act
Cc1ccc(-c2nn(-c3ccccc3)cc2CO)cc1	-103.6
COc1ccc(CCNC(=O)c2cc(-c3ccco3)on2)cc1OC	-77
COc1ccc(-n2nc3ccccc3n2)cc1	-93
O=[N+]([O-])c1ccc(NCCOc2ccccc2Cl)nc1	-74
O=C(Nc1ccccc1C(F)(F)F)c1cc2ccccc2o1	-209
CCC(=O)c1ccc(N2CCCCCC2)c(F)c1	-133.2
O=C(Nc1ccc(N2CCCC2)cc1)c1cccc(Cl)c1	-137
CC(C)(C)c1ccc(-c2noc(CCC(=O)Nc3cccnc3)n2)cc1	.
CC1Cc2ccccc2N1c1ncnc(N)c1[N+](=O)[O-] (stereo not given)	.
C=CCn1c(=N)n(CC(=O)c2cccc([N+](=O)[O-])c2)c2ccccc21	-77
COc1ccc(C(NC(C)=O)c2ccc3cccnc3c2O)c(OC)c1 (stereo not given)	.
O=C1NC(=Nc2ccccc2)S/C1=C\c1cccn1-c1ccccc1	-388
CCOc1ccc(/C=C/C(=O)Nc2cccc(C(C)=O)c2)cc1	-151
O=C(Nc1ccc(O)c(-c2nc3ccccc3s2)c1)C1=COCCO1	-77.7
CCOC(=O)c1c(C)nc2c3ccccc3ccn12	-90.6
C/C(=C/c1oc2ccc(O)cc2c1[N+](=O)[O-])N(C)C	-96
Cc1ccc(-n2nnnc2Sc2nc([N+](=O)[O-])nn2C)cc1	-71
CC(=O)Nc1ccccc1OCC(=O)c1ccc2c(c1)OCO2	-99
Cc1nc2cc3ccccc3cc2c(=O)[nH]1	-112.3
CSc1nnc(-c2cc3c(s2)-c2ccccc2CC3)o1	-169
O=C(NCc1csc(-c2ccccc2)n1)c1ccco1	-85
N/C(=N\OC(=O)c1ccc2c(c1)OCO2)c1cccc(Br)c1	-146
CC(C)(C)S(=O)(=O)c1cnc2c(-c3ccsc3)cnn2c1N	-74.4
COC(=O)c1ccc(OCc2cc(=O)n3ccsc3n2)cc1	-133.9
CCCCCC(=O)Nc1ccc(N2CCN(CC)CC2)c(Cl)c1	-152
SMILES	aSyn UTR act
CCCCCOc1ccc(NC(=O)C(=O)NCCCn2ccnc2)cc1	.
C/C(=N\Nc1nc2ccccc2[nH]1)c1cc2ccccc2o1	-138
CCOC(=O)c1sc(=NC(=O)c2cccc(OC)c2)n(C)c1C	-182.6
Cc1ccc2[nH]c3c(N4CCOCC4)ncnc3c2c1	-72
Cc1ccc(C(=O)Cn2nnc3ccccc32)cc1C	-90
Cc1cccc(NC(=O)Nc2ccc(C)cc2Br)c1	-79
CCCNc1nc(-c2ccccc2)c(C(=O)OCC)cc1C#N	.
Nc1nnnn1/N=C/C=C/c1ccccc1	-115.3
CC[n+]1c(/C=C/c2ccc(OC(C)=O)c(OC)c2)ccc2ccccc21	-72
Cc1ccc(N=Cc2c(O)ccc3ccccc23)cc1F	-111
Cc1ccccc1Oc1ccc(Oc2ccccc2C)nn1	-136
Cc1csc(SCC(=O)c2cc(C)n(Cc3cccs3)c2C)n1	.
O=c1sc(N2CCN(c3ccc(F)cc3)CC2)nc2ccsc12	-179
Cc1ccsc1C(=O)OCC(=O)N1CCc2ccccc2C1	-126
COc1cc2c(cc1NC(=O)COC(=O)CNC(=O)c1ccccc1)oc1ccccc12	-94.3
COc1nc(-c2ccccc2)ccc1-c1noc(-c2cccs2)n1	-198
Cc1nc2c(sc3nc4c(cc32)COC(C)(C)C4)c(=O)n1CC(=O)NCc1ccco1	-69.3
Cc1ccc(C(=O)Cn2nnc3ccccc32)cc1	-161
Cc1ccc(C(=O)NCCCc2ccccc2)s1	-137
O=C(CCN1CCC(c2cccs2)=N1)c1cccs1	-94
Cc1ccc(SCn2nnc3ccccc3c2=O)c(C)c1	-147
O=C(/C=C/c1ccc[nH]1)c1ccccc1	-63.6
COc1ccc(-c2csc(Nc3ccc(C)cn3)n2)cc1	-180
COc1ccc2cc3c(N)c(C(=O)NCc4ccco4)sc3nc2c1	-192
O=C(Nc1ccc(-c2cn3c(n2)SCC3)cc1)c1ccc2c(c1)OCO2	-87
SMILES	aSyn UTR act
O=C(COC(=O)c1ccc(O)cc1)Nc1cccc(S(=O)(=O)N2CCCCC2)c1	.
Cc1cccc(C(=O)NCCc2ccccc2)c1	-111.6
COc1cccc(/C=N/NC(=O)c2ccc(N3CCCC3=O)cc2)c1	-112
c1ccc(-c2nnc(SCCC3OCCCO3)o2)cc1	-111
O=C(NC(=S)NC1CCCCCC1)c1cncc(Br)c1	-168
COc1ccc(-c2csc(NC(=S)NC(=O)/C=C/c3ccco3)n2)cc1OC	.
CC(CC(=O)Nc1ccc2c(c1)OCO2)c1ccccc1 (stereo not given)	-92
CC(=O)Nc1ccc(OCc2ccc3c(c2)OCO3)cc1	-150.6
O=c1c2ccccc2nc2oc3ccccc3n12	-148
CCN(C(=O)c1cc2ccccc2oc1=O)c1ccccc1	-123.8
CCc1ccc(OCc2ccc(C(=O)OC)o2)cc1	-220
Cc1cc(C(=O)CN2CC(C)OC(C)C2)c(C)n1-c1ccccc1 (stereo not given)	-104.6
CC(=O)N1N=C(c2ccc(C)cc2)OC1c1cccnc1 (stereo not given)	-75
CC(/C=C/c1ccccc1F)=N\NC(=O)c1cccc(F)c1	-139
